From PubChem BioAssay
PKM2 inhibitor: qHTS Assay for Inhibitors of Human Muscle isoform 2 Pyruvate Kinase | Potency, µM (top dose mostly 57.5 µM), without a hit: at the highest dose activity change, negative = inhibition, most hits filed as inhibitors | purified PKM2, ATP generation, Kinase-Glo luminescence | hit rate 0.058% among 260,000; note: potency is the fitted concentration of half-maximal effect; nearly all actives have a fitted effect of over 60% in size
Target sequence (P14618 whole entry, looked up, canonical isoform): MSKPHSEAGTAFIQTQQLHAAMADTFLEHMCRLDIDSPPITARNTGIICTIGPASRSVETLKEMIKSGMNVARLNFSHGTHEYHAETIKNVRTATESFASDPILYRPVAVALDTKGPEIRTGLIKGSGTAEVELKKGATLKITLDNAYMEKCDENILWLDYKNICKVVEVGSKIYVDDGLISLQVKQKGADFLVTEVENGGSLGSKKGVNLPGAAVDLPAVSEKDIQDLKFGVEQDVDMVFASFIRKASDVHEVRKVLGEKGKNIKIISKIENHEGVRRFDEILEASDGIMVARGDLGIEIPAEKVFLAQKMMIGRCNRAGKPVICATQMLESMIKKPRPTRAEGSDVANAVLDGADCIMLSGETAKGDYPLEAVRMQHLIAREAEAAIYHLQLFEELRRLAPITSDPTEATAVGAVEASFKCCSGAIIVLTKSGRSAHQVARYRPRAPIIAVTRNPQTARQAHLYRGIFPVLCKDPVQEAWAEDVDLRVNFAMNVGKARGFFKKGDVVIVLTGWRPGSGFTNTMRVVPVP
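Coupled luciferase luminescence (Kinase-Glo) detects ATP generated from 0.1 mM ADP and 0.5 mM PEP in imidazole buffer pH 7.2 with KCl, MgCl2; 1 h at room temperature. Enzyme at intermediate activity; normalized to uninhibited and no-enzyme controls.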
PKM2 inh dose: Confirmation Concentration-Response Assay for Inhibitors of Human Muscle isoform 2 Pyruvate Kinase; purified hPK-M2, Kinase-Glo ATP luminescence, 1 h; Potency, µM (doses to about 57.5 µM), for inactives: at the highest dose activity change, negative = inhibition, actives largely listed as inhibitors; AID 2263, 2010; shares compounds with PKM2 inhibitor; hit rate 50% among 55
PKM2 FLuc cs: Secondary assay for Inhibitors of Human Pyruvate Kinase M2 isoform: FLuc Counterscreen. Potency, µM (series often up to 57.5 µM), for the others: at the highest dose activity, negative = inhibition, hits mostly inhibitors. hit rate 30% among 55. shares compounds with PKM2 inhibitor. Kinase-Glo firefly luciferase, luminescence, 8 min. AID 2265, 2010
PKM2 LDH couple: Secondary assay for Inhibitors of Human Pyruvate Kinase M2 isoform | 55 tested, under 10 active | Potency, µM (series often up to 57.5 µM), for the others: top-dose activity change, negative = inhibition, hits mostly inhibitors | shares compounds with PKM2 inhibitor | AID 2267, 2010 | purified hPK-M2, LDH-coupled NADH fluorescence kinetic
* marks the source's active call; other numbers are inactive results; u = inconclusive; x = not tested or not shown; [ ] = another dose, or the depositor's remark. Many of the other results were omitted from the sample, so hits are more common in it than they were. Calls come from the whole dose curve; as a rule, active = well fitted curve in the direction sought with a large enough effect; inconclusive = small, poorly fitted or top-dose-only effect, or another doubt; inactive = no such curve, though single readings can be large; an effect the other way counts as inactive or inconclusive.

SMILES | PKM2 inhibitor | others
CCOC(=O)c1ccc(NS(=O)(=O)c2cccc3nsnc23)cc1 | 38%
COC(=O)N1[C@H](C)C=C[C@]1(Cc1ccccc1)C(=O)NCc1ccc(C)o1 | 45%
O=S(=O)(c1ccccc1)N1CC=C(c2ccccc2)CC1 | 32%
COc1ccc(C/C(N)=N/OC(=O)c2cccc([N+](=O)[O-])c2)cc1 | 37%
CCOc1ccc(NC(=O)Nc2ccccc2C(N)=O)cc1 | 4µM* | PKM2 inh dose=9.2µM*;PKM2 FLuc cs=6.5µM*;PKM2 LDH couple=-2%
N#CC1=C(N)NC(SCC(=O)Nc2ccccc2)=C(C#N)C12CCCC2 | 42%
Cn1c(=O)n(C)c2cc(NC(=O)c3ccccc3[N+](=O)[O-])c(Br)cc21 | 84%
C=CCOC(=O)C1=C(C)NC(=O)NC1c1cc(Cl)cc(Cl)c1OC (stereo unspecified) | 48%[11.5 µM]
Cc1ccc(CNC(=O)Nc2cccs2)cc1 | 83%
CCn1c(SCC(=O)Nc2cccc(C)c2)nc2nc3c(cc2c1=O)COC(C)(C)C3 | 67%
O=C1/C(=C/c2ccc(Cl)cc2)NC(=S)N1Cc1cccnc1 | 40%
COc1ccc(-c2nc3cccc(C)n3c2Nc2ccc(C)cc2)cc1 | x | PKM2 inh dose=6%;PKM2 FLuc cs=-3%;PKM2 LDH couple=u
COc1ccc2nc(C)cc(Nc3ccc(C)cc3)c2c1 | -1%
CCC(=O)Oc1ccc(C(=O)Nc2ccc3c(c2)OCO3)cc1 | 14µM*
O=C(CCc1nnc(CCc2ccccc2)o1)N1CCCC1c1nccs1 (stereo unspecified) | 97%
Cc1ccccc1OCC(=O)Nc1ccc2c(c1)n(C)c(=O)n2C | 1%
O=C(Nc1cccc(O)c1)c1cccc(S(=O)(=O)Nc2cccc(O)c2)c1 | 42%
COc1cccc(CNC(=O)N2CCN(S(=O)(=O)c3ccc(C)cc3)CC2)c1 | 88%
COc1ccc(S(=O)(=O)N2CCN(C(=O)NCc3ccc(C)cc3)CC2)cc1 | 63%
CC(C)CCN1CCN(Cc2cccc3cccnc23)CC1CCO (stereo unspecified) | 37%
CC(=O)N1N=C(c2ccccc2O)CC1c1cccs1 (stereo unspecified) | 38%
COc1ccc(S(=O)(=O)N2CCN=C2SCc2cccnc2)cc1 | 56%
CCOC(=O)c1cnc(SCC(=O)c2ccc3c(c2)OCCO3)nc1N | 106%
Cc1ccc(-c2nc3cccc(C)n3c2Nc2ccc(F)cc2)o1 | x | PKM2 inh dose=10%;PKM2 FLuc cs=0%;PKM2 LDH couple=9.2µM*
COc1cc(/C=N/NC(=O)C2c3ccccc3Oc3ccccc32)ccc1O | 66%
SMILES | PKM2 inhibitor | others
Cc1ccc(-c2nc3ccccc3n2C)o1 | 13µM*
Cc1ccc(CC2CC(=O)N(Cc3ccco3)C2=O)cc1 (stereo unspecified) | 30%
CC(=O)NC1=NN(C(C)=O)C(c2ccccn2)S1 (stereo unspecified) | 107%
COCCNC(=O)C(Cc1c[nH]c2ccccc12)NC(=O)OCc1ccccc1 (stereo unspecified) | -3%
CCNc1nc(NC(C)C)nc(Oc2ccc(/C=N/O)cc2)n1 | 42%
COc1cccc(NC(=O)CN(C2=NC3CS(=O)(=O)CC3S2)c2cccc(C)c2)c1 (stereo unspecified) | 32%
Cc1ccc2[nH]c(=O)cc(C(=O)OC(C)C)c2c1 | 83%
